Where “and” joins values, the source holds several entries; their conditions need not be identical. Equal values may be shown once. Records with an inconclusive call do not appear. Entries that show only a call come without a potency. More than one record can exist for a structure, and the calls need not agree. Calls of active or inactive are those of the source. Calls follow the shape of the dose curve; as a rule, active = well fitted curve in the direction sought with a large enough effect in the repeat runs; inconclusive = weak or mixed curves; inactive = no such curve, though single readings can be large; an effect the other way counts as inactive or inconclusive.
Tests used:
[1] = A CellTox Green Cytotoxicity Assay to monitor cytotoxicity in HEK293 cells - 32 hour (AID 1224881); also: nearly all actives have a fitted effect of over 40% in size; also: potency is read from the fitted curve at half-maximal effect
Summary of the method: (§1)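 Cytotoxicity was tracked continuously in HEK293 cells by a DNA-binding dye excluded from viable cells. Compounds were transferred in DMSO 5 h after seeding; fluorescence was recorded at intervals up to 40 h.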

[2] = A CellTox Green Cytotoxicity Assay to monitor cytotoxicity in HepG2 cells - 0 hour (AID 1224882); also: nearly all actives have a fitted effect of over 35% in size
Summary of the method: (§2)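 Real-time, homogeneous cytotoxicity readout: dead-cell DNA staining by CellTox Green in HepG2 monolayers, fluorescence measured at timed intervals up to 40 h of continuous compound exposure.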

[3] = A CellTox Green Cytotoxicity Assay to monitor cytotoxicity in HEK293 cells - 8 hour (AID 1224884); also: nearly all actives have a fitted effect of over 35% in size; also: potency is read from the fitted curve at half-maximal effect
Summary of the method: as §1

[4] = qHTS RealTime-Glo MT Cell Viability Assay in HepG2 cells - 16 hour (AID 1224885); also: nearly all actives have a fitted effect of over 50% in size
Summary of the method: (§3)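 Real-time, nonlytic viability: 600 HepG2 cells/well mixed with NanoLuc enzyme plus prosubstrate; 5 h settle, compound (DMSO) added by pintool; luminescence monitored over 40 h at 37 C.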

[5] = qHTS RealTime-Glo MT Cell Viability Assay in HEK293 cells - 24 hour (AID 1224886); also: nearly all actives have a fitted effect of over 50% in size; also: potency is read from the fitted curve at half-maximal effect
Summary of the method: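 Cells + reagent dispensed (600 cells/well, HEK293) → 5 h at 37 C/5% CO2 → 23 nL compound in DMSO pinned → 40 h at 37 C → luminescence read at 0, 8, 16, 24, 32, 40 h.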

[6] = qHTS RealTime-Glo MT Cell Viability Assay in HEK293 cells - 8 hour (AID 1224887); also: nearly all actives have a fitted effect of over 50% in size; also: potency is read from the fitted curve at half-maximal effect
Summary of the method: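 Nonlytic bioluminescent viability monitoring. HEK293 at 600 cells/well with reagent; 5 h settle; compound transfer by pintool; plates held at 37 C and read at set time points.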

[7] = A CellTox Green Cytotoxicity Assay to monitor cytotoxicity in HEK293 cells - 16 hour (AID 1224888); also: nearly all actives have a fitted effect of over 35% in size
Summary of the method: as §1

[8] = qHTS RealTime-Glo MT Cell Viability Assay in HepG2 cells - 0 hour (AID 1224889); also: nearly all actives have a fitted effect of over 50% in size
Summary of the method: as §3

[9] = A CellTox Green Cytotoxicity Assay to monitor cytotoxicity in HepG2 cells - 32 hour (AID 1224883); also: nearly all actives have a fitted effect of over 50% in size; also: potency is read from the fitted curve at half-maximal effect
Summary of the method: as §2

[10] = A CellTox Green Cytotoxicity Assay to monitor cytotoxicity in HepG2 cells - 8 hour (AID 1224890); also: nearly all actives have a fitted effect of over 45% in size
Summary of the method: as §2

Structure (SMILES) | Potency [1] | Potency [2] | Potency [3] | Potency [4] | Potency [5] | Potency [6] | Potency [7] | Potency [8] | Potency [9] | Potency [10]
O=c1nc(O)n(Cl)c(=O)n1Cl | inactive | inactive | inactive | inactive | inactive | inactive | inactive | inactive |  | 
CNC | inactive | inactive | inactive | inactive | inactive | inactive | inactive | inactive | inactive | inactive
COc1ccccc1N | inactive | inactive | inactive | inactive | inactive | inactive | inactive | inactive |  | 
CN(C)[C@@H]1C(=O)C(C(N)=O)=C(O)[C@@]2(O)C(=O)C3=C(O)c4c(O)cccc4[C@@](C)(O)[C@H]3[C@H](O)[C@@H]12 | inactive | inactive | inactive |  | inactive | inactive | inactive | inactive | inactive | 
O=[N+]([O-])O | inactive | inactive | inactive | inactive | inactive | inactive | inactive | inactive |  | 
Cc1cc(-c2ccc(N)c(C)c2)ccc1N | inactive | inactive | inactive | inactive | inactive | inactive | inactive | inactive | inactive and 43.6 µM (active) | inactive
CCCCn1cc[n+](C)c1 | inactive | inactive | inactive | inactive | inactive | inactive | inactive | inactive | inactive | 
CCCC[n+]1ccccc1 | inactive | inactive | inactive | inactive | inactive | inactive | inactive | inactive |  | 
Cc1cc(Cl)ccc1OCC(=O)O | inactive | inactive | inactive |  | inactive | inactive | inactive | inactive | inactive | 
CC[n+]1ccccc1 | inactive | inactive | inactive | inactive | inactive | inactive | inactive | inactive |  | inactive
Nc1ccc(Cl)cc1 | inactive | inactive | inactive | inactive | inactive | inactive | inactive | inactive |  | inactive
O=P1(N(CCCl)CCCl)NCCCO1 (stereo not given) | inactive | inactive | inactive |  | inactive | inactive | inactive | inactive | inactive | 
CCOP(=S)(OCC)Oc1ccc2c(C)c(Cl)c(=O)oc2c1 | inactive | inactive | inactive | inactive | 14 µM (active) and 43.6 µM (active) and inactive | 12.4 µM (active) and 38.9 µM (active) and inactive | inactive | inactive |  | inactive
C[N+](C)(C)Cc1ccccc1 | inactive | inactive | inactive |  | inactive | inactive | inactive | inactive | inactive | inactive
OCCOc1ccccc1 | inactive | inactive | inactive |  | inactive | inactive | inactive | inactive | inactive | 
N#CS | inactive | inactive | inactive | inactive | inactive | inactive | inactive | inactive |  | 
COCC(=O)N(c1c(C)cccc1C)C(C)C(=O)OC (stereo not given) | inactive | inactive | inactive |  | inactive | inactive | inactive | inactive | inactive | 
O=C(O)C(Cl)Cl | inactive | inactive | inactive | inactive | inactive | inactive | inactive | inactive | inactive | 
CC[N+](CC)(CC)CC | inactive | inactive | inactive |  | inactive | inactive | inactive | inactive | inactive | 
O=C(O)c1nc(Cl)ccc1Cl | inactive | inactive | inactive | inactive | inactive | inactive | inactive | inactive |  | 
CCCCCCCCCCn1cc[n+](C)c1 | inactive | inactive | inactive | inactive | 389 nM (active) | inactive and 1.74 µM (active) | inactive | inactive | 44.1 µM (active) and 54.9 µM (active) | inactive
CCCn1cc[n+](C)c1 | inactive | inactive | inactive | inactive | inactive | inactive | inactive | inactive | inactive | 
CCCC[n+]1ccc(C)cc1 | inactive and 21.8 µM (active) | inactive | inactive and 21.8 µM (active) | inactive | 43.4 µM (active) and inactive | 30.7 µM (active) and inactive |  | inactive | inactive and 48.7 µM (active) | inactive
COP(=O)(OC)C(O)C(Cl)(Cl)Cl (stereo not given) | inactive | inactive | inactive | inactive | inactive | inactive | inactive | inactive | inactive | 
CCCC[n+]1ccccc1C | inactive | inactive | inactive | inactive | inactive | inactive | inactive | inactive |  | 
CCCCn1cc[n+](C)c1C | inactive | inactive | inactive |  | inactive | inactive | inactive | inactive | inactive | 
O=C(O)C(Cl)(Cl)Cl | inactive | inactive | inactive | inactive | inactive | inactive | inactive | inactive |  | 
CCC[N+]1(C)CCCCC1 | inactive | inactive | inactive | inactive | inactive | inactive | inactive | inactive | inactive | inactive
CCCCCCn1cc[n+](C)c1 | inactive | inactive | inactive |  | 22.2 µM (active) and 14 µM (active) and 17.7 µM (active) | inactive | inactive | inactive | inactive | inactive
C=CCOC(Cn1ccnc1)c1ccc(Cl)cc1Cl (stereo not given) | 55.1 µM (active) and inactive | inactive | inactive | inactive | 24600 nM (active) | inactive | inactive | inactive | 49.1 µM (active) and 54.9 µM (active) | inactive
